Measured values: PubChem BioAssay AID1479148 (National Center for Advancing Translational Sciences (NCATS), 2020)
Inconclusive results are not listed. Calls of active or inactive are those of the source. Calls follow the shape of the full dose curve.

Test: Confirmatory qHTS for inhibitors of SARS-S pseudo-typed particle cell entry
Conditions: SARS-S pseudotyped particle cell entry, reporter luminescence; series mostly up to 57.1 µM

Structure (SMILES) | Potency
CN(C)[C@@H](CCOc1cccc2ccccc12)c1ccccc1 | 6810 nM (active)
Cc1cc(C(C#N)c2ccc(Cl)cc2)c(Cl)cc1NC(=O)c1cc(I)cc(I)c1O (stereo not drawn) | 30400 nM (active)
CC(C)C[C@H](NC(=O)[C@H](CCc1ccccc1)NC(=O)CN1CCOCC1)C(=O)N[C@@H](Cc1ccccc1)C(=O)N[C@@H](CC(C)C)C(=O)[C@@]1(C)CO1 | 681 nM (active)
CN1CCC(=C2c3ccccc3C=Cc3ccccc32)CC1 | 27100 nM (active)
COC(=O)C[C@](O)(CCCC(C)(C)O)C(=O)O[C@@H]1C(OC)=C[C@]23CCCN2CCc2cc4c(cc2[C@H]13)OCO4 | 1520 nM (active)
O=c1c(C2CC(c3ccc(-c4ccc(Br)cc4)cc3)Cc3ccccc32)c(O)sc2ccccc12 (stereo not drawn) | 13600 nM (active)
N/C(=N\N=C\c1ccc(Cl)cc1)N/N=C/c1ccc(Cl)cc1 | inactive
Nc1ccn([C@@H]2O[C@H](CO)[C@@H](O)C2(F)F)c(=O)n1 | 192 nM (active)
O=c1ccc2ccccc2o1 | inactive
CC(C)OC(=O)OCOP(=O)(CO[C@H](C)Cn1cnc2c(N)ncnc21)OCOC(=O)OC(C)C | 42.9 nM (active)
C=CC(=O)Nc1cc(Nc2nccc(-c3cn(C)c4ccccc34)n2)c(OC)cc1N(C)CCN(C)C | 1520 nM (active)
CN1CCN(CCC=C2c3ccccc3Sc3ccc(S(=O)(=O)N(C)C)cc32)CC1 | 6070 nM (active)
Oc1c(Cl)cc(Cl)c(Cl)c1Cc1c(O)c(Cl)cc(Cl)c1Cl | 1210 nM (active)
CCC(C)(C)C(=O)O[C@H]1C[C@@H](C)C=C2C=C[C@H](C)[C@H](CC[C@@H]3C[C@@H](O)CC(=O)O3)[C@H]21 | 607 nM (active)
CC(=O)[C@]1(O)Cc2c(O)c3c(c(O)c2[C@@H](O[C@H]2C[C@H](N)[C@H](O)[C@H](C)O2)C1)C(=O)c1ccccc1C3=O | 6070 nM (active)
O=C1CCc2ccc(OCCCCN3CCN(c4cccc(Cl)c4Cl)CC3)cc2N1 | 19200 nM (active)
CC[C@@]1(O)C(=O)OCc2c1cc1n(c2=O)Cc2cc3c(CN(C)C)c(O)ccc3nc2-1 | 764 nM (active)

Structure (SMILES) | Potency
C/C=C(/C)C(=O)O[C@H]1C(C)=CC23C(=O)C(C=C(CO)[C@@H](O)[C@]12O)[C@H]1[C@@H](C[C@H]3C)C1(C)C (stereo partly drawn) | 12.1 nM (active)
COc1cc(NS(C)(=O)=O)ccc1Nc1c2ccccc2nc2ccccc12 | 961 nM (active)
COc1cccc2c1C(=O)c1c(O)c3c(c(O)c1C2=O)C[C@@](O)(C(=O)CO)CC3OC1CC(N2CCOC(OC)C2)C(O)C(C)O1 (stereo partly drawn) | 96.1 nM (active)
N#CC(c1ccc(Cl)cc1)c1c(Cl)cc(-n2ncc(=O)[nH]c2=O)cc1Cl (stereo not drawn) | 19200 nM (active)
C[C@]12CC[C@H](O)C[C@H]1CCC1C2CC[C@]2(C)[C@@H](c3ccc(=O)oc3)C[C@H]3O[C@]132 (stereo partly drawn) | 5410 nM (active)
CCc1c2c(nc3ccc(OC(=O)N4CCC(N5CCCCC5)CC4)cc13)-c1cc3c(c(=O)n1C2)COC(=O)[C@]3(O)CC | inactive
Cc1ccc(NC(=O)c2ccc(CN3CCN(C)CC3)cc2)cc1Nc1nccc(-c2cccnc2)n1 | 30400 nM (active)
CCN(CC)Cc1cc(Nc2ccnc3cc(Cl)ccc23)ccc1O | 8570 nM (active)
Cc1c(N)nc(C(CC(N)=O)NCC(N)C(N)=O)nc1C(=O)NC(C(=O)NC(C)C(O)C(C)C(=O)NC(C(=O)NCCc1nc(-c2nc(C(=O)NCCCN[C@@H](C)c3ccccc3)cs2)cs1)C(C)O)C(O[C@@H]1O[C@@H](CO)[C@@H](O)[C@H](O)[C@@H]1O[C@H]1O[C@H](CO)[C@@H](O)[C@H](OC(N)=O)[C@@H]1O)c1cnc[nH]1 (stereo partly drawn) | 857 nM (active)
CCn1cc(C(=O)O)c(=O)c2cc(F)c(N3CCNC(C)C3)c(F)c21 (stereo not drawn) | inactive
C=C(C)[C@H]1Cc2c(ccc3c2O[C@@H]2COc4cc(OC)c(OC)cc4[C@@H]2C3=O)O1 | 34.1 nM (active)
CN(C)CCC=C1c2ccccc2C(C)(C)c2ccccc21 | 10800 nM (active)
CC(C)(C)NCC(O)COc1ccccc1C1CCCC1 (stereo not drawn) | 3410 nM (active)
Cc1nnc(C(=O)NC(C)(C)c2nc(C(=O)NCc3ccc(F)cc3)c(O)c(=O)n2C)o1 | 10.8 nM (active)
O=C(O)c1cc(O)c2c(c1)[C@H]([C@H]1c3cc(C(=O)O)cc(O)c3C(=O)c3c(O[C@@H]4O[C@H](CO)[C@@H](O)[C@H](O)[C@H]4O)cccc31)c1cccc(O[C@@H]3O[C@H](CO)[C@@H](O)[C@H](O)[C@H]3O)c1C2=O | inactive
COc1cccc2c1C(=O)c1c(O)c3c(c(O)c1C2=O)C[C@@](O)(C(=O)CO)C[C@@H]3O[C@H]1C[C@H](N)[C@H](OC2CCCCO2)[C@H](C)O1 (stereo partly drawn) | 7640 nM (active)
